Test results: PubChem BioAssay (NCI)
This is part of a sample that, as a whole, favours compounds with a hit. Of some 83,000 tested, about 20% had one in any assay.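 Method: cells in 96-well plates; compound added at one concentration; 48 h incubation; percent growth measured; values under 10 scored active.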 Active and inactive are the calls of the source.

Experiments:
Test in all cases: NCI-60 one-dose screen, 48 h (100 = growth as untreated, 0 = no growth, -100 = all killed)
[1] = system: HCT-15 colon; conditions: 10 µM unless noted
[2] = system: HT29 colon; conditions: 10 µM unless noted
[3] = system: U251 CNS; conditions: 10 µM unless noted
[4] = system: SK-MEL-5 melanoma; conditions: 10 µM unless noted
[5] = system: UACC-62 melanoma; conditions: 10 µM unless noted
[6] = system: LOX IMVI melanoma; conditions: 10 µM
[7] = system: SK-MEL-28 melanoma; conditions: 10 µM unless noted
[8] = system: PC-3 prostate; conditions: 10 µM unless noted
[9] = system: SNB-19 CNS; conditions: 10 µM unless noted
[10] = system: SNB-75 CNS; conditions: 10 µM unless noted

Measured: growth

CC(C)CSc1nc(NCCc2c[nH]c3ccccc23)c(C#N)c(-c2ccc(F)cc2)n1
inactive: [1] 19.6% | [3] 21.1% | [4] 17.3% | [5] 60.6% | [6] 12.4% | [7] 79.1%
active: [2] 5.49%

O=C1C(=Nc2ccc(F)c(Cl)c2)c2cccc3cccc1c23
active: [1] 8.52% | [2] 5.96%
inactive: [3] 24.7% | [8] 77.9% | [5] 52.8% | [6] 46.9% | [7] 57.9%

CCCCCCCCc1ccc(C(=O)Nc2cccc(P(=O)(O)O)c2)cc1
inactive: [1] 100% | [2] 114% | [3] 108% | [8] 92.9% | [4] 97.7% | [5] 91.8% | [6] 103% | [7] 107%

COc1ccc(-c2nc3cc(C)ccc3n2CC(=O)N=Nc2c(O)[nH]c3ccc(Cl)cc23)cc1
inactive: [9] 31.4%
active: [1] -71.2% | [2] -71.1% | [3] -73.9% | [4] -36.2% | [5] -52.3% | [6] -93.4% | [7] -67.6%

CN(C)CCn1c2ccccc2c2nc3cc(C(F)(F)F)ccc3nc21
inactive: [1] 19.4% | [2] 27.6% | [9] 36.4% | [3] 38.1% | [4] 28.3% | [5] 44.8% | [7] 44.4%

Cc1ccc(S(=O)(=O)c2nc(S(=O)(=O)c3ccc(C)cc3)c(N3CCN(C)CC3)s2)cc1
inactive: [2] 56% | [10] 91.3% | [9] 85.7% | [3] 52.9% | [8] 78.8% | [4] 63.2% | [5] 48% | [6] 30.4% | [7] 68.8%

CCOC(=O)c1ccc(Nc2nc(NN)nc(-c3ccc(F)cc3)c2C#N)cc1
inactive: [1] 109% | [2] 97.6% | [9] 100% | [8] 103% | [4] 102% | [5] 91.3% | [6] 112% | [7] 109%

COc1ccc2[nH]cc(-c3nc(N)nnc3-c3cn(C)c4ncccc34)c2c1
inactive: [1] 44.4% | [2] 35.6% | [3] 60.1% | [8] 68.4% | [4] 31.2% | [5] 37.7% | [7] 62.3%

COc1ccc(N2N=C(c3ccc4c(c3)OCO4)CC2c2cccc(NC(=O)CCNS(=O)(=O)c3ccc(Cl)cc3)c2)cc1 (centres undefined)
inactive: [1] 33% | [2] 17.1% | [3] 29.5% | [8] 16.5% | [4] 24.2% | [5] 39.5% | [6] 23.3% | [7] 28.2%
